Screens deposited in PubChem by National Center for Advancing Translational Sciences (NCATS).
Shown is part of a subset that was picked to be rich in hits.
AmpC no deterg: AmpC beta-lactamase inhibition without detergent; AmpC nitrocefin hydrolysis, absorbance 480 nm, 0.0001% Triton; Potency, µM (top dose mostly 57.1 µM), actives largely listed as inhibitors; 330,000 compounds, 0.52% hits; AID 485341; further: nearly all actives have a fitted effect of over 20% in size
Target sequence (P00811 whole entry, looked up): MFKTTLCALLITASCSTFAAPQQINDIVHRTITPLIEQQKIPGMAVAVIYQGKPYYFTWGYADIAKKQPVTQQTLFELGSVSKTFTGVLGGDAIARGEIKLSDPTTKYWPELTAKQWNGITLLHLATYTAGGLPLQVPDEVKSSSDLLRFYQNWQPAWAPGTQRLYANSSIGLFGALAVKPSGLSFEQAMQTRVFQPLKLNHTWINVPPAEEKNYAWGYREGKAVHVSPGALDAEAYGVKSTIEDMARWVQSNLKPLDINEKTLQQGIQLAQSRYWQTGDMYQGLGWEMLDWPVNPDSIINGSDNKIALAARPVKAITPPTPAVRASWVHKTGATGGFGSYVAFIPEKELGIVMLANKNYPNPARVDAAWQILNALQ
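20 mM phosphate pH 7.0 + 0.01% (detergent screen) or 0.0001% Triton X-100; 5.3 nM AmpC reagent; cpd preinc 15 min RT; nitrocefin (800 uM stock) to start; A480 q20 s × 4 min; Activity was normalised to no-enzyme and no-compound control wells.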
CHX counter: counter-screen for Shiga toxin inhibitors: cycloheximide protein synthesis inhibition. max response, %. cell reporter, cycloheximide protein synthesis inhibition counterscreen. 300,000 compounds, 12% hits. AID 2314; in the data active means max response mostly above about 13%, no sharp cut-off; inactive means mostly below about 14%; further: read at 38.3 µM for the half of the compounds with a filed dose
Shiga inhibitor: inhibitors of Shiga toxin in Vero cells | inhibition, % at 38.7 µM | Vero cells, Shiga toxin protein synthesis inhibition reporter | AID 2315 | 290,000 compounds, 9.2% hits; in the data active means inhibition mostly above about 28%, no sharp cut-off; inactive means mostly below about 43%
AMA1-RON2 inh: inhibitors of Plasmodium falciparum AMA1-RON2 interaction; AlphaScreen AMA1-biotinylated RON2 peptide binding; Potency, µM (top dose mostly 58.2 µM), most hits filed as inhibitors; 360,000 compounds, 0.2% hits; AID 720542; further: nearly all actives have a fitted effect of over 45% in size
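AMA1 (3D7) with his tag at 25 nM final met compounds first, then biotinylated RON2 peptide at 25 nM; detection used donor plus acceptor beads, 10 µg/mL apiece, read by AlphaScreen after 30 min at room temperature.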
SARS PLP yeast: blocks SARS-CoV papain-like protease in a yeast assay. S. cerevisiae expressing SARS-CoV PLpro, growth rescue. AID 485353. 330,000 compounds, 0.19% hits. Potency, µM (titrated, usually from 32.9 µM), actives largely listed as activators; calls by dose curve; further: nearly all actives have a fitted effect of over 55% in size
AmpC inh detg: blocks E. coli AmpC beta-lactamase in detergent assay; AID 485294; P00811; AmpC hydrolysis of nitrocefin, absorbance 480 nm, 0.01% Triton; Potency, µM (top dose mostly 114 µM), most hits filed as inhibitors; 370,000 compounds, 0.041% hits; further: nearly all actives have a fitted effect of over 25% in size
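AmpC (5.3 nM in the dispensed reagent) in 20 mM phosphate pH 7.0 with 0.01% (detergent screen) or 0.0001% Triton X-100 was preincubated with compounds for 15 min at room temperature. Nitrocefin was then added from an 800 uM solution, and hydrolysis was followed at 480 nm.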
Hits are given with their value; [ ] = dose if it differs, or a comment. Unless noted, the call rests on the fitted dose curve; in most records, active means well fitted curve in the direction sought with a large enough effect; inconclusive means small, poorly fitted or top-dose-only effect, or another doubt; inactive means no such curve, though single readings can be large; an effect the other way counts as inactive or inconclusive.

`CCN(CC)Cc1c(O)ccc2c(=O)c(-c3ccc(Cl)cc3)coc12` gave AmpC no deterg inactive, CHX counter inactive, Shiga inhibitor inactive, AMA1-RON2 inh inactive, SARS PLP yeast inactive and AmpC inh detg inconclusive.
For COc1cccc2sc3ccc(C#Cc4ccc(N)cc4)cc3c(=O)c12 the results were AmpC no deterg inactive, CHX counter 41, Shiga inhibitor 57, AMA1-RON2 inh inactive, SARS PLP yeast inactive and AmpC inh detg inconclusive.
Cc1cc(C)nc(SCC(=O)OCC(=O)Nc2nc3ccccc3s2)n1 was read as AmpC no deterg inactive, CHX counter 22.2, Shiga inhibitor 13.6, AMA1-RON2 inh inactive, SARS PLP yeast inactive and AmpC inh detg inactive.
`COc1ccc(CNc2oc(-c3ccccc3)nc2C#N)cc1` gave AmpC no deterg inactive, CHX counter 21.7, Shiga inhibitor inactive, AMA1-RON2 inh inconclusive, SARS PLP yeast inactive and AmpC inh detg inconclusive.
COc1ccc([C@H]2[C@H](C(=O)OC(C)(C)C)N3N=Cc4ccccc4C3C23C(=O)c2ccccc2C3=O)c(OC)c1 (some centres undefined) was read as AmpC no deterg inactive, CHX counter 18.3, Shiga inhibitor 45.5, AMA1-RON2 inh inactive, SARS PLP yeast inactive and AmpC inh detg inactive.
For O=C(CSc1nnc(SCc2ccccc2)s1)NNC(=S)Nc1ccccc1 the results were AmpC no deterg inactive, CHX counter inactive, Shiga inhibitor inactive, AMA1-RON2 inh inactive[2.32 µM], SARS PLP yeast inactive and AmpC inh detg inactive.
C=C1CC[C@H](O)C/C1=C/C=C1\CCC[C@]2(C)[C@@H]([C@H](C)CCCC(C)C)CC[C@@H]12 was read as CHX counter 34 and Shiga inhibitor 89.
Screening CCOCCOC(=O)NCCCCCCNC(=O)OCCOCC returned AmpC no deterg inactive, CHX counter inactive, Shiga inhibitor inactive, AMA1-RON2 inh inactive, SARS PLP yeast inactive and AmpC inh detg inconclusive.
Screening Cc1cccc(NC(=O)c2cnc3sccn3c2=O)c1C returned AmpC no deterg 2.82µM, CHX counter 24.0, Shiga inhibitor 65.8, SARS PLP yeast inactive and AmpC inh detg inconclusive.
Cn1nc(-c2ccccc2)c(C(O)c2ccccc2C(F)(F)F)c1Cl (centres undefined) was read as AmpC no deterg inactive, CHX counter inactive, Shiga inhibitor inactive, AMA1-RON2 inh inactive, SARS PLP yeast inactive and AmpC inh detg inactive.
Screening COc1ccc2c(c1)OC(=O)CC2c1ccccc1OC (centres undefined) returned AmpC no deterg inactive, CHX counter inactive, Shiga inhibitor inactive, AMA1-RON2 inh inactive and SARS PLP yeast inactive.
Screening O=C(Nc1ccc(N2CCCCCC2)cc1)c1cccc(S(=O)(=O)N2CCOCC2)c1 returned AmpC no deterg inactive, AMA1-RON2 inh inconclusive, SARS PLP yeast inactive and AmpC inh detg inactive.
`CCOc1ccccc1C(=O)N[C@H](C(=O)Nc1nc2c(s1)CCCC2)C(C)C` gave AmpC no deterg inactive, CHX counter 21, Shiga inhibitor 38, AMA1-RON2 inh inactive, SARS PLP yeast inactive and AmpC inh detg inactive.
Screening O=[N+]([O-])c1ccc(N2CCN(S(=O)(=O)c3cnc[nH]3)CC2)cc1 returned AmpC no deterg inactive, CHX counter inactive, Shiga inhibitor inactive, AMA1-RON2 inh inactive, SARS PLP yeast inactive and AmpC inh detg inactive.
For Cc1cc(NC(=O)CSc2ccc3nnc(CCNS(=O)(=O)c4ccccc4)n3n2)no1 the results were AmpC no deterg inactive, CHX counter inactive, Shiga inhibitor inactive, AMA1-RON2 inh inactive, SARS PLP yeast inactive and AmpC inh detg inactive.
CC(=O)C1=C(c2cccc([N+](=O)[O-])c2)N(C(C)=O)n2c(C)nnc2S1 was read as AmpC no deterg inactive, CHX counter 18, Shiga inhibitor inactive, AMA1-RON2 inh inactive, SARS PLP yeast inactive and AmpC inh detg inactive.
O=C(c1cccc(S(=O)(=O)N2CCOCC2)c1)N(Cc1ccco1)Cc1cccs1 was read as AmpC no deterg inactive, AMA1-RON2 inh inactive, SARS PLP yeast inactive and AmpC inh detg inconclusive.
For CCOc1c(Cl)cc(CNCc2ccccn2)cc1OC the results were AmpC no deterg inactive, CHX counter inactive, Shiga inhibitor inactive, AMA1-RON2 inh inactive, SARS PLP yeast inactive and AmpC inh detg inconclusive.
`O=c1cc(/C=C/c2ccccc2)oc2ccccc12` gave AmpC no deterg inactive, CHX counter 47, Shiga inhibitor 107, AMA1-RON2 inh inactive, SARS PLP yeast inactive and AmpC inh detg inactive.
